Screening results from PubChem BioAssay.
TEAD-YAP inh – TEAD-YAP interaction inhibition; actives 1.4% (n = 640,000); inhibition, % at 9.12 µM; HEK-TIYL cells, TEAD-Gal4/YAP UAS-luciferase luminescence; in the data active = inhibition above about 32%;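 note: 0% = median of test compound wells and 100% = reference inhibitor wells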
FBW7 activator – human FBW7 E3 ligase activation, primary screen. Q969H0. AlphaScreen FBW7–phospho-cyclin E peptide binding, activator screen. normalized activity (activation), % at 26.1 µM. actives 0.13% (n = 650,000). AID 1259310; in the data active = normalized activity above about 1.9%;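 note: purified mutant Fbw7 with reduced substrate affinity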
Target sequence (Q969H0 whole entry, looked up): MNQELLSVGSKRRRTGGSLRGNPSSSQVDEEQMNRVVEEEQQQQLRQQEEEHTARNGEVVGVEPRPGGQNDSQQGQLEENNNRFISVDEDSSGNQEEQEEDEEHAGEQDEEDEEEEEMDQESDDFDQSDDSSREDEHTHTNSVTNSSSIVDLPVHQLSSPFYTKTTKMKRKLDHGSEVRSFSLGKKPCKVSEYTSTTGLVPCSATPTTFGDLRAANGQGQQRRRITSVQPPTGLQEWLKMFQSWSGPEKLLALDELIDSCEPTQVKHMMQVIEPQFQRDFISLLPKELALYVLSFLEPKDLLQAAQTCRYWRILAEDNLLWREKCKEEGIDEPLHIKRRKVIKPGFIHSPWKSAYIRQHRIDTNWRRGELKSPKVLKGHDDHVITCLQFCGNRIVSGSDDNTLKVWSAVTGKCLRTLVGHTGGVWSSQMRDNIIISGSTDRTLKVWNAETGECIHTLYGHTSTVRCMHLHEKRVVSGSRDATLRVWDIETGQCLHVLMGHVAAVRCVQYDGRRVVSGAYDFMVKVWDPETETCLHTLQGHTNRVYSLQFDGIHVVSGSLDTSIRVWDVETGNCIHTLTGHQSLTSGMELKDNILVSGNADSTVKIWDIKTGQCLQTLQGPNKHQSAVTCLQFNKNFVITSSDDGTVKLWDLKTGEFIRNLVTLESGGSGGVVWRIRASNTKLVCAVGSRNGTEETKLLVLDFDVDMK
MITF inh – human MITF inhibition, primary screen; AlphaScreen MITF homodimerization, bead proximity signal; inhibition, % at 2.6 µM; actives 0.91% (n = 650,000); AID 1259374; in the data active = inhibition above about 50%;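 note: 0% = vehicle wells with protein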
GPR151 ag – human GPR151 activation; Q8TDV0; PathHunter beta-arrestin GPR151 cells, luminescence; activation, % at 11.2 µM; actives 1% (n = 650,000); AID 1508602; in the data active = activation above about 4.9%;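 note: 0% = median of compound wells and 100% = cells with positive control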
MITF inh conf – confirmation of human MITF inhibitors; shares compounds with MITF inh; AlphaScreen MITF homodimerization, biotin/His-MITF beads; inhibition, % at 2.6 µM; actives 16% (n = 4,700); AID 1259372;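 active = inhibition above a cutoff derived from the DMSO control wells, cut at about 28% in these data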;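 note: 0% = MITF dimer wells with DMSO only; inhibitors lower the bead chemiluminescence by keeping MITF from dimerizing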
AlphaScreen DR – optically interferes with AlphaScreen signal in dose response; shares compounds with MITF inh; AlphaScreen optical interference counterscreen, cell-free; IC50, µM; actives 6% (n = 480); call rule not given here
AS interf ctr – optically interferes with AlphaScreen signal | shares compounds with MITF inh | LysRS AlphaScreen counterscreen, signal interference, triplicate | inhibition, % at 2.6 µM | actives 7.6% (n = 4,700);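 active = inhibition above a cutoff derived from the DMSO control wells, cut at about 30% in these data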
Active calls of the source: *; · = no result shown. Hits are enriched below; roughly 3.5% of the tested compounds scored in any of these assays.

SMILES	TEAD-YAP inh	FBW7 activator	MITF inh	GPR151 ag	MITF inh conf	AS interf ctr	others
COc1cccc(C(=O)N/N=C(\C)CC(=O)Nc2ccc(Br)cc2)c1	-0.8	1.3	8.8	-0.5	·	·
Cc1ccc2nc(CN(C)Cc3nccs3)nc(N)c2c1	-24.9	-0.2	65.3*	1.0	39.6*	100.2*
Cn1c(CNc2ccc(O)cc2)nc2ccccc21	-16.3	-0.3	12.3	-0.9	·	·
Cc1sc2nc(COC(=O)c3cccc(I)c3)[nH]c(=O)c2c1C	-1.6	-0.2	-4.7	-1.0	·	·
CN1CCN(Cc2cc(-c3ccc(F)cc3)ccc2OCC(=O)NCc2ccccn2)CC1	0.9	-0.1	-15.5	3.0	·	·
Nc1ccc(NC(=S)NC2CCCCC2)cc1[N+](=O)[O-]	-26.4	-0.5	11.2	1.4	·	·
Cn1cccc1CN1CCN(Cc2ccc(F)cc2)CC1	4.2	-0.2	65.2*	-1.2	3.6	6.9
COc1ccc(-c2csc3ncnc(NCCN4CCOCC4)c23)cc1	12.8	0.4	81.8*	-2.1	15.9	18.3
CCCNC(=O)c1cnc(NC2CCN(Cc3ccccc3)CC2)s1	2.1	0.1	73.9*	-1.2	-5.0	9.2
CCN1CCN(CCOc2ccc(I)cc2)CC1	0.4	0.1	63.8*	-0.3	12.6	15.8
Cc1cccc(-n2nc([N+](=O)[O-])c(=Nc3cccc(Cl)c3)n2O)c1	16.4	0.4	55.9*	-0.3	0.3	-0.4
CCOC(=O)C(=O)C(C#N)c1ccccc1 (configuration not stated)	-0.6	-0.2	83.3*	1.2	11.1	19.4
COc1cc(C2C(C(=O)OC(C)C)=C(C)NC3=C2C(=O)CC(c2ccccc2)C3)ccc1OCc1ccccc1 (configuration not stated)	4.6	0.2	64.2*	0.0	9.7	16.6
O=C(NCC(c1ccco1)S(=O)(=O)c1cccs1)c1ccco1 (configuration not stated)	-1.3	1.0	20.9	-0.2	·	·
O=[N+]([O-])c1ccccc1CN1CCN(Cc2c[nH]c3ccccc23)CC1	10.7	0.1	61.5*	-1.0	5.7	-8.5
CC1CCCCN1Cc1ccccc1C#N (configuration not stated)	1.1	0.2	71.1*	1.6	-12.5	-7.0
COc1ccc(C(=O)N2CCN(Cc3ccccc3[N+](=O)[O-])CC2)cc1	7.5	0.3	53.9*	-1.4	-2.5	-7.1
CC(=O)Nc1ncc(Cc2ccccc2F)s1	-0.4	-0.2	10.1	0.2	·	·
O=C1CSc2cc(S(=O)(=O)NCCc3ccccc3)ccc2N1	-14.5	-0.3	-3.7	-0.5	·	·
CC1(C)C(=O)N(CN2CCOCC2)C(=O)N1CN1CCOCC1	-5.5	-0.5	-5.3	-0.8	·	·
Cc1ccc(NC(=O)Nc2ccc3nccnc3c2)cc1	-46.0	0.2	15.4	-1.0	·	·
CCCS(=O)(=O)c1ncc(Cl)c(C(=O)Nc2ccc(CC)cc2)n1	26.9	-0.1	5.1	1.2	·	·
C=CCc1cc(C)ccc1OCCCN1CCOCC1	4.6	-0.1	72.4*	4.0	-11.8	37.5*
COc1cccc(CN2CCOCC2)c1	6.7	0.1	-1.6	-0.1	·	·
O=C(c1ccccc1)N1CCN(C(=O)c2cccnc2)CC1	14.0	0.2	7.7	1.4	·	·
SMILES	TEAD-YAP inh	FBW7 activator	MITF inh	GPR151 ag	MITF inh conf	AS interf ctr	others
COc1ccc(CN2CCN(Cc3ccc(OC)c(OC)c3)CC2)cc1OC	6.8	1.1	9.4	-0.2	·	·
Brc1ccc(C2=Nn3c(nnc3-c3ccccc3)SC2)cc1	-5.9	-0.1	9.7	0.3	·	·
COc1cc(C(=O)N2CCN(Cc3cccc4ccccc34)CC2)cc(OC)c1OC	7.1	-0.4	57.1*	-1.6	4.5	7.8
COc1ccc(OC)c(CN2CCN(Cc3ccc(OC)c(OC)c3OC)CC2)c1	-4.7	-0.2	31.6	-1.4	·	·
COc1cc(CN2CCN(Cc3ccc(Br)cc3)CC2)cc(OC)c1OC	14.2	-0.1	81.5*	-1.2	5.5	18.8
CC(=O)c1ccc(OCC(O)COc2ccc(C(C)=O)cc2)cc1	0.4	-0.1	-2.7	2.5	·	·
COc1cc(CN2CCN(C3CCCCC3)CC2)cc(OC)c1O	-8.0	-0.1	65.3*	-0.5	8.2	28.6
CC(NC(=O)C1CCNCC1)c1ccccc1 (configuration not stated)	10.9	-0.1	51.4*	0.1	1.0	12.5
Nc1ccc(S(=O)(=O)NNC(=O)C(=O)NNc2ccccn2)cc1	-3.8	-0.2	44.5	-0.6	·	·
COc1cccc(CN2CCC(C(=O)NC(C)C)CC2)c1	2.7	0.8	45.7	1.5	·	·
CC1CCC(N2CCN(Cc3ccco3)CC2)CC1 (configuration not stated)	7.9	0.0	71.1*	0.5	27.5*	11.5	AlphaScreen DR=>6.25
Cc1nn(-c2ccccc2)c(Cl)c1CNCCCOC(C)C	-2.5	-0.1	33.8	-0.6	·	·
CCOc1ccccc1NS(=O)(=O)c1ccc2c(c1)OCCCO2	-0.1	0.0	57.0*	2.3	-4.8	-5.5
CC(NC(=S)Nc1ccc(F)c(Cl)c1)C1CCCO1 (configuration not stated)	-1.9	0.0	2.5	-0.4	·	·
Cc1ccc(OCCOCCN2CCN(C)CC2)cc1	-3.2	0.1	60.2*	0.1	8.5	8.6
CCS(=O)(=O)N1CCN(Cc2c[nH]c3ccccc23)CC1	11.5	0.1	50.6*	-2.0	4.8	9.5
COc1ccc(NC(=O)CCNS(=O)(=O)c2cccc3nonc23)cc1Cl	0.6	-0.1	55.0*	-0.8	-2.6	0.7
COc1cc(-c2[nH]nc3c2C(c2ccc4c(c2)OCO4)C(C#N)=C(N)O3)cc(OC)c1OC (configuration not stated)	14.6	-0.1	66.3*	1.3	-5.6	-4.8
Cc1cc2oc3c(c(=O)c2cc1C)C(c1cccc(O)c1)N(CCCN(C)C)C3=O (configuration not stated)	-3.9	-0.1	13.2	0.5	·	·
Cn1cccc1CN1CCN(C2CCCC2)CC1	-12.2	-0.1	69.8*	4.3	10.7	25.3
CCCOc1ccc(/C(=N\O)C(C)(C)NO)cc1	-22.9	0.1	-14.3	-1.7	·	·
O=C(c1cccc(F)c1)N1CCN(Cc2cccc3ccccc23)CC1	6.6	0.8	58.4*	-1.6	-6.4	-4.3
O=C(c1csc(Nc2ccccc2)n1)N1CCN(c2ccccc2)CC1	-0.2	0.1	12.1	-1.2	·	·
CN(CCc1ccccn1)Cc1ccccc1Br	3.1	0.0	81.0*	0.5	0.8	11.5
CCOC(=O)C1CCN(C/C=C/c2ccccc2OC)CC1	2.7	-0.1	32.6	-0.2	·	·
CC1=NN(c2ccc(Br)cc2)C(=O)/C1=C\c1ccc(-c2c(Br)cc([N+](=O)[O-])cc2Br)o1	-1.6	-0.3	14.3	-1.0	·	·
COc1cc(CN2CCN(C(=O)c3cc(OC)c(OC)c(OC)c3)CC2)cc(OC)c1	4.5	0.4	55.2*	-1.1	3.7	11.7
